Test results: PubChem BioAssay AID592 (National Center for Advancing Translational Sciences (NCATS), 2007)
Hit rate of the full screen: of about 59,000 compounds, fewer than 10 were called active. How the calls were made is not given here. Only a sample is shown.

experiment: qHTS Assay for Spectroscopic Profiling in A647 Spectral Region; conditions: Compound fluorescence, A647 channel (570/671 nm), Tris buffer; hits give high values
Text: NIH Molecular Libraries Screening Centers Network [MLSCN] NIH Chemical Genomics Center [NCGC] […] Occasionally, the artifactual effect may originate from the compounds own spectral or other biophysical properties which generally tend to track its assay concentration. Pre-screening/profiling the library with respect to the compounds spectral properties should help one exclude false positives early on. While the most informative fluorescent profiling data set is obtained by performing a full excitation and emission scan of each well by using a monochromator-based plate reader, such an approach is practical only on a very limited scale as scanning each well requires long time. An alternative approach, applied here, is to perform plate reader scans using selected excitation and emission wavelength pairs to generate a multidimensional relational database that correlates compound concentration and the respective relative fluorescence intensity at a given wavelength set. A standard curve of Alexa 647 (A647) present on each plate as six-point concentration series, was used to compute a normalized fluorescence response, termed dye-equivalent concentration, for each compound at each concentration.
NCGC Assay Protocol Summary: Buffer: 100 mM Tris buffer, pH 8.0 Dye standard plate: The wells in columns 1 through 4 of a Kalypsys polypropylene 1536-well compound plate were filled with standard solutions of fluorophore corresponding to the spectral region of interest. Solutions of A647 were placed in the following wells: AC1, AD1: 3 mM, AC2, AD2: 300 uM, AC3, AD3: 30 uM, AC4, AD4: zero (DMSO), AE1, AF1: 3 uM, AE2, AF2: 900 nM, AE3, AF3: 300 nM, AE4, AF4: zero (DMSO). Assay Steps: Six uL of buffer were dispensed to 1536-well Greiner black plates. Compounds and dye standards (23 nL) were transferred via Kalypsys PinTool. The plates were incubated for 15 min at room temperature, and then read on ViewLux (Perkin-Elmer) High-throughput CCD imager using 570 nm and 671 nm excitation and emission filter set. Keywords: NIH Roadmap, MLSCN, MLI, MLSMR, qHTS, NCGC, A647, A-647, Fluorescent Profiling.

Q: For `O=c1c(-c2cccs2)nc2cnc(Oc3ccccc3)nc2n1-c1ccccc1`, which max dye-equivalent concentration is on record?
A: 2.8 nM (inactive)

Q: Which max dye-equivalent concentration does the source give for `COc1cc(C2C3C(=O)N(c4ccccc4)C(=O)C3ON2c2ccccc2)ccc1O` (stereo not drawn) here?
A: 30 nM (inactive)

Q: Which max dye-equivalent concentration does the source give for `COc1ccc2oc(=O)c(C(=O)O)cc2c1` here?
A: 1 nM (inactive)

Q: Which max dye-equivalent concentration does the source give for `O=C1N(Cc2ccc3c(c2)OCO3)c2ccccc2C1(O)c1c[nH]c2ccccc12` (stereo not drawn) here?
A: 1 nM (inactive)

Q: With `O=C1CCC(C(=O)Nc2ccc(OC(F)F)cc2)N1` (stereo not drawn) as the compound, how does the max dye-equivalent concentration read?
A: 1 nM (inactive)

Q: For `CC(=O)N1CCC2(CCCN(c3ncccn3)C2)CC1`, which max dye-equivalent concentration is on record?
A: 1 nM (inactive)

Q: With `Cc1ccccc1Nc1nnc(C)c(=O)[nH]1` as the compound, how does the max dye-equivalent concentration read?
A: 45 nM (inactive)

Q: Which max dye-equivalent concentration does the source give for `Cc1ccc(-n2c(N)c(C(=O)N3CCOCC3)sc2=S)c(C)c1` here?
A: 1 nM (inactive)

Q: For `CC(=O)OC(C(=O)NC1CCCCC1)c1ccccc1` (stereo not drawn), which max dye-equivalent concentration is on record?
A: 30 nM (inactive)

Q: With `NC(=O)C1CCN(C(=O)c2ccc(C(F)(F)F)cc2)CC1` as the compound, how does the max dye-equivalent concentration read?
A: 1 nM (inactive)

Q: Which max dye-equivalent concentration does the source give for `COc1cccc(Cn2c(=O)c(C)nc3cnc(Oc4ccccc4)nc32)c1` here?
A: 1 nM (inactive)

Q: For `Cc1cccc(NC(=O)c2ccccc2NC(=O)C(C)(C)C)n1`, which max dye-equivalent concentration is on record?
A: 39 nM (inactive)

Q: Which max dye-equivalent concentration does the source give for `CCc1ccccc1NC1c2ccccc2C(=O)N1c1cccnc1` (stereo not drawn) here?
A: 11 nM (inactive)

Q: Which max dye-equivalent concentration does the source give for `CCOC(=O)c1c(C)nc(-c2ccccc2)nc1NC(=O)C(C)C` here?
A: 1 nM (inactive)

Q: For `Cc1nc(NCc2ccccc2)c(C(N)=O)c2c1COC(C)(C)C2`, which max dye-equivalent concentration is on record?
A: 37 nM (inactive)

Q: With `COc1ccccc1CNC(=O)CCCn1c(=O)c2ccccc2n(CC(=O)NC2CCCC2)c1=O` as the compound, how does the max dye-equivalent concentration read?
A: 28 nM (inactive)

Q: With `O=C(c1cccs1)N1CCN(C(=O)N2CCOCC2)CC1` as the compound, how does the max dye-equivalent concentration read?
A: 9.6 nM (inactive)

Q: With `CC1Cc2nc(SCC(=O)Nc3ccccc3F)n(C)c(=O)c2S1` (stereo not drawn) as the compound, how does the max dye-equivalent concentration read?
A: 1 nM (inactive)

Q: Which max dye-equivalent concentration does the source give for `COc1ccc2nccc(C(=O)O)c2c1` here?
A: 1 nM (inactive)

Q: With `CCn1c(=N)c(S(=O)(=O)c2ccc(F)cc2)cc2c(=O)n3ccccc3nc21` as the compound, how does the max dye-equivalent concentration read?
A: 1.8 nM (inactive)

Q: Which max dye-equivalent concentration does the source give for `O=C(CCCN1C(=O)CSc2ncccc21)N1CCN(c2cccc(C(F)(F)F)c2)CC1` here?
A: 6.4 nM (inactive)

Q: For `COc1ccc(C(=O)Nc2cccnc2)cc1C(=O)Nc1cccnc1`, which max dye-equivalent concentration is on record?
A: 1.5 nM (inactive)

Q: With `OCCCN1c2ccccc2Nc2nnc(-c3ccccc3)cc21` as the compound, how does the max dye-equivalent concentration read?
A: 20 nM (inactive)

Q: Which max dye-equivalent concentration does the source give for `CCOC(=O)c1[nH]cnc1C(=O)NC1CCCCC1` here?
A: 1 nM (inactive)

Q: Which max dye-equivalent concentration does the source give for `ClC(Cl)(Cl)C(N1CCN(c2ccccc2)CC1)N1CCN(c2ccccc2)CC1` here?
A: 1 nM (inactive)

Q: For `CN(Cc1ccco1)c1cc(-c2ccccc2C(F)(F)F)ncn1`, which max dye-equivalent concentration is on record?
A: 1 nM (inactive)

Q: Which max dye-equivalent concentration does the source give for `CC(=O)Oc1cccc(N2C(=O)CC(Nc3ccc(N4CCOCC4)cc3)C2=O)c1` (stereo not drawn) here?
A: 1 nM (inactive)

Q: With `Cn1c(=O)[nH]c(=O)c2c1nc(N(CCO)Cc1ccccc1)n2Cc1ccccc1Cl` as the compound, how does the max dye-equivalent concentration read?
A: 78 nM (inactive)

Q: With `Cn1cccc1C(=O)N1CCC2(CC1)CN(c1cccc(-c3ccccc3)c1)C2` as the compound, how does the max dye-equivalent concentration read?
A: 18 nM (inactive)

Q: For `CCCCn1c(=S)[nH]c2ncccc2c1=O`, which max dye-equivalent concentration is on record?
A: 1 nM (inactive)

Q: Which max dye-equivalent concentration does the source give for `CC1(C)SC2c3ccccc3C(=O)N2[C@@H]1C(=O)NCc1ccco1` (stereo partly drawn) here?
A: 1 nM (inactive)

Q: For `O=C(O)CN1C(=O)CC(Cc2ccccc2)C1=O` (stereo not drawn), which max dye-equivalent concentration is on record?
A: 1 nM (inactive)

Q: With `O=C(Cc1c(F)cccc1Cl)N1CCN(C(=O)c2ccco2)CC1` as the compound, how does the max dye-equivalent concentration read?
A: 7.2 nM (inactive)

Q: For `CCCn1c(=O)c2[nH]c(-c3ccc(OCC(=O)NCCN)cc3)nc2n(CCC)c1=O`, which max dye-equivalent concentration is on record?
A: 50 nM (inactive)

Q: Which max dye-equivalent concentration does the source give for `O=c1[nH]c(=O)c2nc3ccccc3nc2[nH]1` here?
A: 49 nM (inactive)

Q: For `Cc1nc2nc3c(cn2n1)C(=O)CC(c1ccccc1)C3` (stereo not drawn), which max dye-equivalent concentration is on record?
A: 28 nM (inactive)

Q: For `CSCC[C@H](NC(=O)NCc1cccs1)C(=O)O`, which max dye-equivalent concentration is on record?
A: 3.7 nM (inactive)

Q: Which max dye-equivalent concentration does the source give for `CN(C(=O)COc1nnc(-c2cccs2)c(-c2cccs2)n1)c1ccccc1` here?
A: 1 nM (inactive)

Q: For `Cc1cc(N2C(=O)C(=O)/C(=C(/O)c3ccccc3)C2c2cccc(Br)c2)no1` (stereo not drawn), which max dye-equivalent concentration is on record?
A: 1.8 nM (inactive)

Q: For `C/C(N)=C(\C#N)C(=O)NCCc1ccccn1`, which max dye-equivalent concentration is on record?
A: 39 nM (inactive)

Q: For `CCc1nnc(NC(=O)c2nc3nccc(C)n3n2)s1`, which max dye-equivalent concentration is on record?
A: 18 nM (inactive)

Q: For `N#Cc1ccc(CSc2nnc(-c3ccccn3)n2-c2ccc(Cl)cc2)cc1`, which max dye-equivalent concentration is on record?
A: 2.1 nM (inactive)

Q: With `Clc1ccc(C=Nc2ccc3c(c2)Cc2ccccc2-3)c(Cl)c1` as the compound, how does the max dye-equivalent concentration read?
A: 3.2 nM (inactive)

Q: For `CN(C)CCCNC(=O)c1ccc2[nH]c3ccccc3c2c1`, which max dye-equivalent concentration is on record?
A: 3 nM (inactive)

Q: Which max dye-equivalent concentration does the source give for `CC(C)CSC[C@@H]1O[C@H](n2cnc3c(N)nccc32)[C@H](O)[C@@H]1O` here?
A: 13 nM (inactive)

Q: For `Cc1ccccc1Nc1nc(N)nc(CN2CCN(c3ccccn3)CC2)n1`, which max dye-equivalent concentration is on record?
A: 44 nM (inactive)

Q: For `COc1ccc(C(c2nnnn2Cc2cccs2)N2CCN(c3ccccc3)CC2)cc1OC` (stereo not drawn), which max dye-equivalent concentration is on record?
A: 11 nM (inactive)

Q: For `COC(=O)CNC(=O)c1ccc2c(c1)S(=O)(=O)c1ccccc1C2=O`, which max dye-equivalent concentration is on record?
A: 6.7 nM (inactive)

Q: For `O=C(O)c1ccc(C(=O)c2ccccc2C(=O)O)cc1C(=O)O`, which max dye-equivalent concentration is on record?
A: 3.2 nM (inactive)

Q: Which max dye-equivalent concentration does the source give for `O=C(O)CSCNC(=O)CC12CC3CC(CC(C3)C1)C2` here?
A: 1.2 nM (inactive)

Q: Which max dye-equivalent concentration does the source give for `COc1cc(C(=O)N(Cc2ccc(N(C)C)cc2)C2CCS(=O)(=O)C2)cc(OC)c1OC` (stereo not drawn) here?
A: 8.2 nM (inactive)

Q: With `O=S(=O)(/C=C/c1ccccc1)NCCc1ccccn1` as the compound, how does the max dye-equivalent concentration read?
A: 23 nM (inactive)

Q: Which max dye-equivalent concentration does the source give for `Fc1ccccc1C(c1nnnn1Cc1ccc2c(c1)OCO2)N1CCN(Cc2ccccc2)CC1` (stereo not drawn) here?
A: 3.5 nM (inactive)

Q: Which max dye-equivalent concentration does the source give for `Cc1cc(C)nc(SCc2nnc(SCC(=O)OC3CCCCC3)o2)n1` here?
A: 1 nM (inactive)

Q: Which max dye-equivalent concentration does the source give for `Cc1csc(NC(=O)C2CCCN2C(=O)OCC(C)C)n1` (stereo not drawn) here?
A: 15 nM (inactive)

Q: For `N=C(CC(=O)Nc1ccccn1)c1ccccc1`, which max dye-equivalent concentration is on record?
A: 36 nM (inactive)

Q: Which max dye-equivalent concentration does the source give for `Cc1oc(C)c(C(=O)NCCCC(=O)O)c1C(=O)NCCCC(=O)O` here?
A: 15 nM (inactive)

Q: For `Cc1c(O)c(Br)c(C)c(O)c1Br` (tested in a mixture with another compound), which max dye-equivalent concentration is on record?
A: 36 nM (inactive)
